Results filed as inconclusive are left out. Entries that show only a call come without a potency. Activity calls are given as the source filed them. Calls come from the whole dose curve; as a rule, active = well fitted inhibition curve with a large enough effect; inconclusive = small, poorly fitted or top-dose-only effect; inactive = flat fitted curve, though single readings scatter.
Experiments:
Assay in all cases: qHTS profiling for inhibitors of Plasmodium falciparum proliferation (AID 504749); note: nearly all actives have a fitted effect of over 60% in size
Conditions in all cases: P. falciparum in erythrocytes, SYBR Green DNA, 72 h; series mostly up to 28.7 µM
CP247 = system: CP247
Outline: (§1)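 P. falciparum-infected erythrocytes (0.3% parasitemia, 2.5% hematocrit) incubated with compound 72 h at 37 C, 5% CO2. Parasite DNA detected by SYBR Green after lysis, overnight at room temperature; normalised to 0.29 uM artemisinin and DMSO.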

CP250 = system: CP250
Outline: as §1

CP252 = system: CP252
Outline: as §1

CP256 = system: CP256
Outline: as §1

CP260 = system: CP260
Outline: as §1

CP262 = system: CP262
Outline: as §1

CP265 = system: CP265
Outline: as §1

CP266 = system: CP266
Outline: as §1

CP268 = system: CP268
Outline: as §1

CP269 = system: CP269
Outline: as §1

CP286 = system: CP286
Outline: as §1

CP291 = system: CP291
Outline: as §1

CP297 = system: CP297
Outline: as §1

CP305 = system: CP305
Outline: as §1

CP315 = system: CP315
Outline: as §1

CP325 = system: CP325
Outline: as §1

CP329 = system: CP329
Outline: as §1

CP335 = system: CP335
Outline: as §1

DFO2036 = system: DFO2036
Outline: as §1

DIV14 = system: DIV14
Outline: as §1
Potency is the fitted concentration of half-maximal effect.

SMILES | Potency (CP247) | Potency (CP250) | Potency (CP252) | Potency (CP256) | Potency (CP260) | Potency (CP262) | Potency (CP265) | Potency (CP266) | Potency (CP268) | Potency (CP269) | Potency (CP286) | Potency (CP291) | Potency (CP297) | Potency (CP305) | Potency (CP315) | Potency (CP325) | Potency (CP329) | Potency (CP335) | Potency (DFO2036) | Potency (DIV14)
CCCCN=C(N)N=C(N)N | inactive | inactive | inactive | inactive | inactive | inactive | inactive | inactive | inactive | inactive | inactive | inactive | inactive | inactive | inactive | inactive | inactive | inactive | inactive | inactive
CCN(CC)CCNc1ccc(CO)c2sc3ccccc3c(=O)c12 | 891 nM (active) | 1000 nM (active) | 562 nM (active) | 1780 nM (active) | 794 nM (active) | inactive | 1580 nM (active) | 5360 nM (active) | 3380 nM (active) | 1900 nM (active) | 2000 nM (active) | 4780 nM (active) | 1690 nM (active) | 3790 nM (active) | 6010 nM (active) | 4780 nM (active) | 4780 nM (active) | 1510 nM (active) | 447 nM (active) | 4260 nM (active)
COc1cc(N)c(Cl)cc1C(=O)NC1CCN(Cc2ccccc2)CC1 | inactive | inactive | inactive | inactive | inactive | inactive | inactive | inactive | inactive | inactive | inactive | inactive | inactive | inactive | inactive | inactive | inactive | inactive | inactive | inactive
CC(=O)Nc1ncc([N+](=O)[O-])s1 | inactive | inactive | inactive | inactive | inactive | inactive | inactive | inactive | inactive | inactive | inactive | inactive | inactive | inactive | inactive | inactive | inactive | inactive | inactive | inactive
CCC(CC)(CC(=O)Nc1cccc(/C=C/c2nc(C3CCC3)cs2)c1)C(=O)O | inactive | inactive | inactive | inactive | inactive | inactive | inactive | inactive | inactive | inactive | inactive | inactive | inactive | inactive | inactive | inactive | inactive | inactive | inactive | inactive
c1ccc(-c2nc[nH]c2-c2ccccc2)cc1 | inactive | inactive | inactive | inactive | inactive | inactive | inactive | inactive | inactive | inactive | inactive | inactive | inactive | inactive | inactive | inactive | inactive | inactive | inactive | inactive
Nc1nc(N)c(-c2ccccc2)s1 | inactive | inactive | inactive | inactive | inactive | inactive | inactive | inactive | inactive | inactive | inactive | inactive | inactive | inactive | inactive | inactive | inactive | inactive | inactive | inactive
CCOC(=O)C(C#N)=C(c1ccccc1)c1ccccc1 | inactive | inactive | inactive | inactive | inactive | inactive | inactive | inactive | inactive | inactive | inactive | inactive | inactive | inactive | inactive | inactive | inactive | inactive | inactive | inactive
CCCCCCCCCCCCCCCCO | inactive | inactive | inactive | inactive | inactive | inactive | inactive | inactive | inactive | inactive | inactive | inactive | inactive | inactive | inactive | inactive | inactive | inactive | inactive | inactive
CC(=O)Nc1ccc(S(=O)(=O)Nc2ccc([N+](=O)[O-])cc2)cc1 | inactive | inactive | inactive | inactive | inactive | inactive | inactive | inactive | inactive | inactive | inactive | inactive | inactive | inactive | inactive | inactive | inactive | inactive | inactive | inactive
CCN(CC)CCNC(=O)COc1ccc(OC)cc1 | inactive | inactive | inactive | inactive | inactive | inactive | inactive | inactive | inactive | inactive | inactive | inactive | inactive | inactive | inactive | inactive | inactive | inactive | inactive | inactive
COP(=O)(OC)OC(c1ccc(Cl)cc1)P(=O)(OC)OC (stereo not given) | inactive | inactive | inactive | inactive | inactive | inactive | inactive | inactive | inactive | inactive | inactive | inactive | inactive | inactive | inactive | inactive | inactive | inactive | inactive | inactive
Nc1ccc(S(=O)(=O)NCc2ccccc2)cc1 | inactive | inactive | inactive | inactive | inactive | inactive | inactive | inactive | inactive | inactive | inactive | inactive | inactive | inactive | inactive | inactive | inactive | inactive | inactive | inactive
CCC1Nc2cc(Cl)c(S(N)(=O)=O)cc2S(=O)(=O)N1 (stereo not given) | inactive | inactive | inactive | inactive | inactive | inactive | inactive | inactive | inactive | inactive | inactive | inactive | inactive | inactive | inactive | inactive | inactive | inactive | inactive | inactive

— PubChem BioAssay (NCATS)
